The list is not random: actives were taken first. Their share in the collection is about 2.9%.
Rtt109 Vps75: blocks Candida albicans Rtt109/Vps75 acetyltransferase activity | Q5AAJ8 | purified Rtt109/Vps75, ThioGlo CoA-SH fluorescence, 4 h | inhibition, % at 34.9 µM | AID 540336 | hit rate 0.16% among 330,000;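 active means inhibition of at least 50% in every replicate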
sPLA2-III inh: Inhibits HGIII-sPLA2 liposome hydrolysis, primary screen; Q9NZ20; QFRET BODIPY PC-A2 liposome hydrolysis, fluorescence; inhibition, % at 12.2 µM; hit rate 0.56% among 370,000;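 active means inhibition above mean plus 3 SD of compounds lying within the high and low control bounds, cut at about 19% in these data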;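 further: 0% = median of test compound wells and 100% = no enzyme DMSO wells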
ABHD5 PLIN5 PPI: blocks binding of human ABHD5 to perilipin-5; Q00G26+Q8WTS1; Split G. princeps luciferase complementation, luminescence, 4 h; inhibition, % at 4 µM; hit rate 0.78% among 360,000; AID 602281;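 active means inhibition above the mean inhibition across every tested compound plus 3 SD, cut at about 22% in these data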;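 further: 0% = DMSO only wells and the 100% control is not disclosed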
DAGLB inhibitor: diacylglycerol lipase beta (human) inhibition; Q8NCG7; HEK293T DAGLB membrane lysate, EnzChek fluorogenic substrate; inhibition, % at 5.17 µM; hit rate 0.059% among 340,000; AID 504411; in the data active means inhibition above about 34%;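 further: 0% = enzyme with vehicle and 100% = wells lacking enzyme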
Target sequence (Q8NCG7 whole entry, looked up): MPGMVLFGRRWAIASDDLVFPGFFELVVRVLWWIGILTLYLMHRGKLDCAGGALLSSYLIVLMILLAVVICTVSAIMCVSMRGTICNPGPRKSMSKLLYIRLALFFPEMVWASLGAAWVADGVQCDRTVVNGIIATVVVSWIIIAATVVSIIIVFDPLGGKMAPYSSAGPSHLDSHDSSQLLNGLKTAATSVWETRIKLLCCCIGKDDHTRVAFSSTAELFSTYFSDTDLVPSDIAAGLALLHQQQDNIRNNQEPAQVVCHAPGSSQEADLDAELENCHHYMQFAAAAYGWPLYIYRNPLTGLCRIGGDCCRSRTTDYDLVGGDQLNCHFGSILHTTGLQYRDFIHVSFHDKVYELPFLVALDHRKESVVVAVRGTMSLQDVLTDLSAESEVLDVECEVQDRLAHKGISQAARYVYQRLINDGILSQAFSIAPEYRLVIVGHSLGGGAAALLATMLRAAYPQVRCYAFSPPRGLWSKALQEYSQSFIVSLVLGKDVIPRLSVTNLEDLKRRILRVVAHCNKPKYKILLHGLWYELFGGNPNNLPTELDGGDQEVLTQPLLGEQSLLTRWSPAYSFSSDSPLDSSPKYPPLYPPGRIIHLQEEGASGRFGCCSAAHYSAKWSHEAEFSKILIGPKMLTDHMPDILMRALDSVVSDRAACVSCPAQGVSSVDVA
H9c2 protect: modulators protecting cardiomyocytes from myocardial damage; hit rate 0.63% among 360,000; H9c2 cardiomyocytes, H2O2 injury protection, ATPLite, 2 h; protection from H2O2 cell death, % at 20 µM; AID 588492;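 active means compounds giving at least 50% protection of heart cells from peroxide-induced death in the single-dose screen, raw or plate-pattern-corrected value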;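 further: 0% = DMSO wells with peroxide and 100% = DMSO wells without peroxide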
Myeloid diff MLP: compounds promoting myeloid differentiation; hit rate 1% among 360,000; calls only at 10 µM; ER-HoxA9 myeloid progenitors, lysozyme-GFP differentiation, flow cytometry;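 active means normalized GFP-positive differentiation at or above the plate's own cutoff, the solvent-only control mean plus 3 SD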;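 further: cells exposed to compound for four days before flow analysis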
Active calls of the source: *; i = inactive; · = no result given; + = active, no number.

SMILES | Rtt109 Vps75 | sPLA2-III inh | ABHD5 PLIN5 PPI | DAGLB inhibitor | H9c2 protect | Myeloid diff MLP
N#CCCN/N=C(/Cc1nc2ccccc2[nH]1)c1cccc(Cl)c1 | -6 | 2 | -3 | 0 | 12 | +
COC(=O)CSC1=C(C#N)C(=O)NC2(CCCCC2)S1 | 30 | 4 | -6 | -2 | -8 | i
CCOC(=O)C1=C(C)N=C2c3ccccc3C(=O)C2C1c1ccc(Cl)cc1 (centres undefined) | 16 | 5 | 3 | 29 | 11 | i
COc1ccc(/C=N/NC(=O)c2cc(-c3ccc4c(c3)OCO4)n[nH]2)cc1OC | -36 | -4 | 1 | 0 | 65* | i
CCN(CC)CCCNc1nc2cc(OC)c(OC)cc2c2nc(-c3cccnc3)nn12 | 79* | 2 | 0 | 2 | 12 | i
CN(C)C(=O)CSc1nc2ccccc2c(=O)[nH]1 | 6 | -1 | 0 | -1 | 81* | i
O=[N+]([O-])c1ccc2nonc2c1Nc1ccccc1 | 0 | 11 | 5 | 9 | -2 | i
Cn1c(C(=O)N2CCN(c3ncccn3)CC2)cc2c(=O)n(C)c3ccccc3c21 | -1 | 7 | -11 | -1 | 42 | i
CCOc1ccc(Nc2nc3c(C)cccc3cc2C#N)cc1 | 3 | 6 | -3 | -9 | 1 | +
O=c1[nH]n(Cc2ccccc2)c(=O)c2ccccc12 | -8 | -6 | 5 | 1 | 56* | i
COC(=O)[C@@]1(Cc2ccc(F)cc2)[C@H]2c3cc(C(=O)N4CCCC4)n(Cc4ccc(C)o4)c3C[C@H]2CN1C(=O)c1ccccc1 | · | -4 | 14 | · | · | i
CC(C)(O)C#Cc1ccc(C(=O)N2CCCC(CNS(=O)(=O)c3cccs3)C2)o1 (centres undefined) | 19 | -1 | -2 | -1 | -2 | +
CCOC(=O)Cc1csc(NC(=O)c2cccc(Cl)c2)n1 | · | 5 | -2 | · | -8 | i
Cn1cnnc1SCC(=O)Nc1cc(C(F)(F)F)ccc1N1CCOCC1 | -1 | 6 | 2 | 0 | 7 | i
CCC(C)N(C(=O)COC(=O)Cc1n[nH]c(=O)c2ccccc12)C1CCS(=O)(=O)C1 (centres undefined) | 3 | 2 | -2 | 0 | 60* | i
Cc1[nH]c2ccccc2c1C(=O)C(C)OC(=O)c1ccc(NC(=O)CC#N)cc1 (centres undefined) | 4 | -70 | 5 | 0 | 7 | +
CCCCNC(=O)C1=C(N)C(C(=O)Nc2ccc(C)c(S(=O)(=O)N3CCCCC3)c2)SC1=Nc1ccc(C)cc1C (centres undefined) | 23 | -38 | 24* | -16 | -5 | i
CS(=O)(=O)N1CCc2cc(C(=O)N3CCN(c4ccccc4F)CC3)ccc21 | 13 | -5 | -9 | 1 | 1 | +
C=CCSc1ncnc2c1oc1nc3c(cc12)COC(C)(C)C3 | 1 | 5 | 0 | -3 | 10 | i
COc1cccc(NC(=O)c2ocnc2C)c1 | -14 | 4 | 1 | 2 | 6 | i
COC(=O)CSc1ccc2nnc(CCNS(=O)(=O)c3ccccc3)n2n1 | -6 | 4 | 2 | 1 | 6 | i
N#Cc1ccc(NC(=O)COC(=O)C2Cc3ccccc3CN2C(=O)c2ccccc2)cc1 (centres undefined) | -6 | -2 | -3 | 2 | 6 | +
CC(=O)c1ccc(-c2cnc3c(NC=O)cc(-c4cccc(C(=O)N(C)C)c4)cn23)cc1 | · | 10 | 4 | · | 76* | i
CCOC(=O)C1=c2s/c(=C\c3ccncc3)c(=O)n2C(N)=C(C(=O)OC)C1c1ccncc1 (centres undefined) | -5 | -1 | 4 | 3 | 68* | i
O=C(Nc1ccncc1)c1cn(-c2ccccc2)nc1-c1cccs1 | -1 | -12 | 10 | 0 | -2 | i
SMILES | Rtt109 Vps75 | sPLA2-III inh | ABHD5 PLIN5 PPI | DAGLB inhibitor | H9c2 protect | Myeloid diff MLP
CC(=O)N1c2ccc(S(=O)(=O)N3CCCCC3)cc2CC1C(=O)NCc1ccc(N(C)C)cc1 (centres undefined) | 6 | 5 | -1 | 1 | 0 | i
Nc1ccc2c(c1)[nH]c(=O)c1ccccc12 | 2 | 14 | -8 | 1 | 68* | i
Cc1cc(Cl)ccc1OCCCC(=O)N/N=C/c1cccc([N+](=O)[O-])c1 | 11 | -1 | 6 | -4 | -5 | i
C/C(=N\N)c1c(-c2ccccc2)c2cc(C)ccc2[nH]c1=O | -10 | -8 | -5 | -3 | 16 | i
COC(=O)c1sc2cc([N+](=O)[O-])cc(SCC(C)C)c2c1N | 10 | 0 | 1 | -3 | -4 | +
COc1ccc(C(=O)Nc2cccc(/C(C)=N/NC(=O)c3ccc([N+](=O)[O-])cc3)c2)cc1OC | · | 0 | -5 | 4 | 16 | +
CC(C)SC1=NC(C)(C)C=C(/C=C/c2c(Cl)cccc2Cl)N1 | -3 | · | 10 | -5 | -15 | i
NC(=O)c1nsc(C(=O)N(c2ccccc2F)C(C(=O)NCc2ccccc2)c2ccc(O)cc2)c1N (centres undefined) | -14 | -36 | 15 | 2 | 51* | i
CC(=O)NCCNc1nc2c(-c3ccccc3)nnn2c2ccccc12 | · | 17 | 5 | 2 | 55* | i
COc1cc(C(=O)Nc2ccc(Br)cc2C(=O)c2cc(OC)c(OC)c(OC)c2)cc(OC)c1OC | -1 | 1 | 3 | -1 | 10 | i
CN1CCN(C(=O)CSc2nc(-c3cccs3)ccc2C#N)CC1 | -2 | -6 | 0 | -4 | 8 | +
Cc1ccc(C(c2c(C)n(C)n(-c3ccccc3)c2=O)c2c(C)n(C)n(-c3ccccc3)c2=O)s1 | 6 | 6 | 0 | 0 | 59* | i
CCn1c2ccccc2c2cc(NC(=O)c3coc(=O)c(Br)c3)ccc21 | · | 9 | -1 | · | 8 | i
O=c1c(Cl)c2oc3ccccc3nc-2c2ccccc12 | 13 | · | 4 | -3 | -18 | +
CSc1nnc(NC(=O)c2cc3ccccc3oc2=O)s1 | 5 | 0 | -8 | -5 | 55* | i
O=C(Nc1nc(-c2ccccn2)cs1)c1cc(S(=O)(=O)N2CCOCC2)ccc1F | 18 | -5 | -7 | -2 | 59* | +
COc1cccc2c1Oc1ncccc1N(C(=O)CCC(=O)NCc1ccc(F)cc1)C2 | 51* | -1 | 0 | -5 | 2 | i
CN(C)S(=O)(=O)c1ccc2[nH]cc(/C=C/c3nc4ccccc4c(=O)n3-c3ccccc3)c2c1 | -5 | 6 | -1 | 1 | 66* | i
COc1cc2[nH]c(=S)nc(NCc3ccccn3)c2cc1OC | 5 | 7 | -11 | -3 | -4 | +
N#C/C(C(=O)NCc1ccco1)=C1/SC(Cc2ccc(Cl)cc2)C(=O)N1c1ccccc1 (centres undefined) | 5 | -40 | 9 | -2 | 5 | i
COC(=O)C1=CN(Cc2ccc(F)cc2)C=C(C(=O)OC)C1c1cc(OC)c(OC)c(OC)c1 | 0 | 0 | -2 | -3 | 6 | i
CCOC(=O)C(CCC#N)(CCC#N)C(=O)OCC | 5 | 3 | 2 | -3 | 0 | i
CCOC(=O)c1oc2ccccc2c1COC(=O)CNC(=O)c1ccc(C)cc1 | 10 | -17 | -3 | -4 | 5 | i
C=CCn1c(O)c(N=NC(=S)Nc2cccc(OC)c2)c2ccccc21 | 8 | 16 | -3 | 9 | 39 | i
O=C(CN1CC(c2ccccc2)CC1=O)N/N=C/c1cc(Br)ccc1O (centres undefined) | -2 | -28 | 0 | 5 | 57* | i

Screening results deposited in PubChem BioAssay by several laboratories.
